Assay results published in ChEMBL document CHEMBL3988442, “University of Dundee, Small-Polar-MMV Screening Library” (2021).
The whole screen tested about 48,000 compounds, of which about 13,000 (27%) showed an effect of 50% or more. The list shows a part of the results.

Tested on: Wolbachia pipientis
Assay: Anti-Wolbachia Cell-Based Screen
Format: functional
Set-up: scale not given: in the data most compounds retested in dose-response had high values
Settings: 5 µM

Row | Compound | Percent Effect [%]
1 | CC(C)S(=O)(=O)CCN1CCN(C(C#N)c2ccccc2)CC1 (stereo not drawn) | 88.63
2 | CCn1c(C(=O)N2CCCN(CC(N)=O)CC2)cc2ccccc21 | 113.2
3 | COc1cccc(CN(C)C(=O)c2csc(-c3nnc[nH]3)n2)c1 | 94.98
4 | CC(C)(C)CN(CCC#N)C(=O)Nc1cccc(N2CCNC2=O)c1 | 7.726
5 | Cn1ccnc1SCCNC(=O)c1c[nH]nc1C1CCCCC1 | -10.23
6 | CC(C)(C)NC(=O)N1CCC(NC(=O)Cc2cccnc2)CC1 | -14.05
7 | O=C(CS(=O)(=O)Cc1cccc(Br)c1)Nc1cn[nH]c1 | 6.351
8 | Cc1nc(-c2c(C)noc2C)cc(C2CCN(S(=O)(=O)N(C)C)CC2)n1 | 103.8
9 | CSCC(C)(O)CNC(=O)c1cc(Br)ccc1Cl (stereo not drawn) | 7.074
10 | O=C(O)C(F)(F)F.O=C(c1nc2c(o1)CN(CC1CCC1)C2)N1CCCC1 | 1.201
11 | Cc1cc(C(=O)N2C[C@H]3CC[C@@H]2CN(C)C3)ccc1Cl | -9.049
12 | O=C(CCc1ccco1)Nc1ncn(CC(=O)N2CCCCCC2)n1 | 1.429
13 | O=C(Nc1ccccc1C(=O)N1CCCC1)NC1CCOCC1 | -1.242
14 | O=C(O)C(F)(F)F.O=C(c1cscn1)N1CCc2ncc(CN3CCCC3)n2CC1 | -30.66
15 | CC(=O)NC(Cc1c[nH]c2cc(F)ccc12)C(=O)Nc1cnn(C)c1 (stereo not drawn) | -8.595
16 | CCn1nccc1CN(C)C(=O)Cn1nc(C)cc1C | 69.47
17 | CS(=O)(=O)c1nccn1CCOc1ccccc1F | 21.64
18 | Cc1cnc(C(=O)NCC(c2ccc(C)o2)N2CCOCC2)cn1 (stereo not drawn) | -11.84
19 | CCOC(C)c1nc(COc2nc(C)no2)cs1 (stereo not drawn) | -4.126
20 | CN(Cc1cc(C(C)(C)C)n[nH]1)C(=O)c1ccc2nccn2c1 | 54.27
21 | CCN(CC)c1ncccc1CNCc1cc2ccccc2s1 | 111.2
22 | CC(C)(C)OC(=O)NCC1CCN(C(=O)c2cc(Cl)c[nH]2)CC1 | 10.1
23 | Cc1c[nH]c(C2CCCN(Cc3ccccc3C(=O)O)C2)n1.O=CO (stereo not drawn) | 102.4
24 | CCc1c(C(=O)NC2CCS(=O)(=O)C2)cnn1-c1ccc(F)cc1 (stereo not drawn) | 9.191

Row | Compound | Percent Effect [%]
25 | CNC(=O)C1CN(C(=O)c2cccs2)CCN(S(C)(=O)=O)C1 (stereo not drawn) | 103.3
26 | CN1C(=O)C2(CCN(C(=O)c3ccccc3)CC2)c2cc(F)ccc21.Cl | -1.303
27 | Cc1nc(C)n(CC2CN(CCOc3ccccc3F)CCO2)n1 (stereo not drawn) | 5.326
28 | CCc1ccc(C(=O)N2CCCC3(CCCC(=O)N3C)C2)cc1 (stereo not drawn) | 97.96
29 | Cc1cc(NCCO)nc(N2CCN(C)CC2)c1C#N | 2.525
30 | CN(C)[C@H]1COC[C@@H]2CN(Cc3ccc4c(c3)OCO4)C[C@@H]21.O=C(O)C(F)(F)F.O=C(O)C(F)(F)F | -0.2221
31 | NC(=O)Cn1ccnc1C1CCCN(CCSc2ccccc2)C1 (stereo not drawn) | 0.1316
32 | Cc1cc(CN2CC3(CCN(C(=O)C4CC4)CC3)CC2C(=O)O)oc1C (stereo not drawn) | -14.13
33 | Cc1cnn(CC2CCCN2Cc2nccn2CC(F)(F)F)c1 (stereo not drawn) | 129.3
34 | N#Cc1cccc(CN(CC(=O)N2CCCC2)CC2CCCO2)c1 (stereo not drawn) | 11.29
35 | COC(=O)c1ccc(Cl)c(CN(C)Cc2ncnn2C)c1 | -12.36
36 | CC(=O)c1ccc(N2CCN(C(=O)NC(C)c3ccc(C)o3)CC2)cc1 (stereo not drawn) | -3.361
37 | Cc1cc(NCCCNc2cccnc2)n2nc(C)c(C)c2n1 | 88.33
38 | COc1cccc(C(=O)N2CCCC2c2ncc3c(n2)CCN(C)C3)c1 (stereo not drawn) | 114.1
39 | COC(C)c1cccc(NCc2cccs2)c1 (stereo not drawn) | 2.749
40 | CCC(CC)c1cc(C(=O)N2CCCC(n3cncn3)C2)on1 (stereo not drawn) | -3.018
41 | O=C(NCc1nnc2n1CCC2)c1ccc(Br)s1 | 111.9
42 | Cc1cc(NC(=O)NC(C)CN2CCN(c3ccccc3)CC2)on1 (stereo not drawn) | -17.45
43 | Cc1ccn(CC(=O)NCCCOc2ccccc2F)c(=O)c1 | 116.2
44 | CCC(C)NC(=O)Cn1ncc2c1c(C)nn2CC (stereo not drawn) | 78.16
45 | O=C(O)C1CCN(c2nc3c(-c4ccccc4F)csc3c(=O)[nH]2)CC1 | -3.996
46 | N#Cc1ncn(CCC(=O)Nc2ccc(Cl)cc2F)n1 | 11.11
47 | CCNC(=O)NC(c1ccc(C)cc1)c1cccc(S(C)(=O)=O)c1 (stereo not drawn) | 96.65
48 | CCS(=O)(=O)c1ccc2c(c1)OCCO2 | -1.362

Row | Compound | Percent Effect [%]
49 | Cc1cc(C)n(CC(=O)Nc2cc(-c3ccncc3)[nH]n2)n1 | 0.2765
50 | CCCc1cc(C(=O)N(C)Cc2cccc3cnccc23)n(C)n1 | -5.635
51 | Cc1nc(C)c(C(=O)N2CCc3nnc(C4CCCCN4C)n3CC2)o1 (stereo not drawn) | 112.5
52 | O=C(CN1C(=O)CCNC1=O)N1CCC(c2ccc(F)cc2)C1 (stereo not drawn) | -18.18
53 | NC(=O)C(NC(=O)Cc1cnn(-c2ccccc2)n1)c1ccccc1 (stereo not drawn) | -10.55
54 | O=S(=O)(NCCN1CC=CC1)c1ccc(Cl)cc1 | -10.33
55 | CC1N(CC2CC2)C(=O)COC12CCN(C(=O)c1cscn1)CC2 (stereo not drawn) | -4.225
56 | Cc1ccc(C2(CN3CCN(Cc4cncn4C)CC3)CC2)cc1.Cl | 158.8
57 | CC(=O)N1C[C@H](NC(=O)c2ccnc(N)c2)[C@@H](C(C)C)C1 | -4.113
58 | CCOCC1CN(C(=O)Cc2ccsc2)Cc2ccnn2C1.O=C(O)C(F)(F)F (stereo not drawn) | 4.742
59 | Cc1ccccc1COCCOCn1c(C)cc(=O)[nH]c1=O | 116.8
60 | Cc1ncoc1C(=O)N1C[C@@H]2COC[C@]2(c2nnc(C3CC3)o2)C1 | 19.81
61 | CCc1cnc(C)nc1NCCN1CCC(O)CC1 | 8.36
62 | Cn1c2c(c(=O)n1C)CN(C(=O)c1cccc(F)c1)CCC2 | 83.47
63 | CN(C)CCOCc1cncc2c1CCN(C(=O)C1CCOCC1)C2.O=C(O)C(F)(F)F.O=C(O)C(F)(F)F | 112.9
64 | COc1ccc(NC(=O)CSc2nc(C)cc(C)n2)cn1 | 9.531
65 | CN(Cc1c[nH]nc1-c1ccc(F)cc1F)Cc1nccn1C | -2.031
66 | Cc1cnn(CC2CCCN2C(=O)c2sccc2C#N)c1 (stereo not drawn) | -6.888
67 | COc1ccc(CNCc2ccnc(N3CCOCC3)c2)cc1OC | -3.598
68 | COc1cc(F)ccc1C(C(=O)O)N(C)CCN1CCOCC1 (stereo not drawn) | -4.538
69 | Cc1nc2c(c(=O)[nH]1)CCN(C(=O)c1cccc3nccnc13)C2 | 104.9
70 | CC(C)CN1CCCn2nc(CNC(=O)NC(C)(C)C)cc2C1 | -2.187
71 | Cc1cc(C(F)(F)F)nn1CC(C)C(=O)Nc1ccncc1 (stereo not drawn) | 0.9571
72 | COCC1(NC(=O)C(c2ccc(F)cc2)N(C)C)CCCC1 (stereo not drawn) | -2.374

Row | Compound | Percent Effect [%]
73 | CNC(=O)N1CCc2cc(C(=O)N(C)C)c(NCC3CC3)nc2CC1.O=C(O)C(F)(F)F | 7.418
74 | Cn1c(C(N)=O)cc2c1CN(C(=O)C1CCCN(C3CCCC3)C1)CC2 (stereo not drawn) | -3.385
75 | c1cc(-c2cnccn2)cc(-c2ccn(CCN3CCCCC3)n2)c1 | 11.58
76 | OCCOc1cc(F)ccc1NCc1nc(-c2cccs2)no1 | 14.46
77 | COc1cncc(N2CCN(Cc3ccco3)CC2)n1 | -6.733
78 | Cc1cnn(C(C)C2CC2)c1NC(=O)c1ccncc1 (stereo not drawn) | -0.2997
79 | COC(=O)c1ccc(Cl)c(NS(=O)(=O)c2cn(C)cn2)c1 | 1.86
80 | Cc1nc(O)cc(C2CCCN(C(=O)c3cccc(N(C)C)c3)C2)n1 (stereo not drawn) | 2.27
81 | Cc1cc(N[C@H](CO)c2ccccc2)n2nc(C)cc2n1 | 1.495
82 | Cc1nc(CCN2CCC(Oc3ccccc3F)CC2)cs1 | -0.6309
83 | CCC(CO)NC(=O)Nc1cc(F)ccc1Br (stereo not drawn) | 7.156
84 | CC(C)[C@@H]1CN(C(=O)C2(c3ccccc3)CC2)C[C@H]1C(=O)O | 6.034
85 | Nc1nccc(-c2c[nH]nc2C2CCCCC2)n1 | -15.86
86 | CCc1noc(CN(C)C(=O)C2COc3ccccc3C2)n1 (stereo not drawn) | 19.12
87 | CN1CC(c2ccccc2)CC2(CCN(Cc3ncc[nH]3)CC2)C1 (stereo not drawn) | -21.2
88 | Cc1ccnc(C(NC(=O)c2sc(C)nc2C)C2CC2)n1 (stereo not drawn) | -13.48
89 | CCc1nc(C2CCCN(c3nccc(N4CCCC4)n3)C2)no1 (stereo not drawn) | -11.44
90 | CCOCC(O)CN1CCN(C(=O)c2ccccc2Cl)CC1 (stereo not drawn) | -0.07038
91 | CCc1cnc(N2C[C@H]3CN(Cc4ccc(OC)cc4)C(=O)[C@H]3C2)nc1 | -6.562
92 | CCC(C)N(CC)C(=O)c1ccc2[nH]nnc2c1 (stereo not drawn) | 122.8
93 | Cc1nc[nH]c1CN1CCC(C2CCN(CCc3ccccc3)C2)CC1 (stereo not drawn) | -8.62
